aSyn UTR act: Activators via SNCA 5'UTR binding, MLPCN; activity score, % (tested at 7.5 µM), hits read low; 300,000 tested, 7.1% active; AID 1814; alpha-synuclein 5'UTR reporter, activators screen; in the data active = activity score below about -60%
* = called active by the depositor. Not all results are given here.

SMILES | aSyn UTR act
N/C(=N\OC(=O)COc1ccc2ccccc2c1Br)c1ccccn1 | -107*
Cc1ccc(CNC(=O)Nc2ccccc2)cc1 | -187*
O=C(Nc1nc(-c2ccccc2)cs1)c1ccccc1F | -135*
On1c(-c2ccc(Cl)cc2)nc2ccccc21 | -146*
CCc1cccc2c(C(=O)COC(=O)c3ccc(O)cc3)c[nH]c12 | -109*
O=C(/C(=C(\O)c1ccccc1)c1nc2ccccc2[nH]1)c1ccccc1 | -108*
COC(=O)c1oc2ccccc2c1N | -63*
ONC(=Nc1ccc(Cl)cc1)c1ccc(Cl)cc1 | -100*
Oc1ccc(Cl)cc1N=Nc1ccccc1 | -70*
Nc1ccc2nc(-c3cc(Cl)c(N)c(Cl)c3)[nH]c2c1 | -279*
CCCCCCCCCn1ccc(=N)cc1 | 82
Cc1ccc(NC(=S)NCCC2=CCCCC2)cc1 | -137*
Cc1ccc(-n2nnc3ccccc3c2=O)cc1C | -150*
NC(=O)C1CCN(C(=O)c2ccc3nc(N4CCCCC4)sc3c2)CC1 | -102*
CCN(CC)c1ccc(N=Cc2c(C)[nH]c3ccccc23)cc1 | 63
Cn1c(SCc2ccccc2)nnc1-c1c[nH]c2ccccc12 | -107*
CCC1(C)Cc2c(sc3nc(SC)n(Cc4ccccc4)c(=O)c23)CO1 (stereo unspecified) | -118*
CCOC(=O)c1sc(NC(=S)NC(=O)c2ccccc2)nc1C | -216*
CC1CN(S(=O)(=O)c2ccc(C(=O)Nc3nnc(-c4ccc5c(c4)CCCC5)o3)cc2)CC(C)O1 (stereo unspecified) | 76
COc1ccc2cc(-c3ccon3)ccc2c1 | -172*
N#C/C(=C\c1cc(Cl)c(OCc2ccc(Cl)cc2)c(Cl)c1)C(N)=O | -143*
Cc1ccccc1C(=O)NNC(=O)c1ccc(Br)cc1 | -96*
N#C/C(C(=O)Oc1ccccc1)=C1\C=CC=CN1 | -80*
COc1ccc(/C=N/NC(=O)c2cccc(NC(=O)c3ccccc3Cl)c2)cc1 | -99*
Cc1nc(N)sc1N=Nc1ccc(Br)cc1 | -254*
SMILES | aSyn UTR act
Cc1cc2nc3ccc(=[N+](C)C)cc-3sc2cc1N | 91
O=C(CCc1ccccc1)Nc1ccccc1 | -80*
c1ccc(CCNc2ccnc3cc4ccccc4cc23)cc1 | 117
CC(=O)Nc1ncnc2c1c(-c1ccc(Cl)cc1)nn2C(C)(C)C | 53
CC(=O)c1ccc2c(c1)Cc1cc(C(C)=O)ccc1-2 | -125*
CC(C)(C)c1ccc(-c2noc(CCC(=O)NCc3ccco3)n2)cc1 | 77
COc1ccccc1N1CCN(c2nc(C)nc3c2oc2ccccc23)CC1 | 90
COCc1cc(C)nc2sc(C(=O)Nc3cccc(OC)c3)c(N)c12 | -192*
O=c1c(Cl)c(Cl)cnn1Cc1nnc(-c2ccc(Cl)cc2)o1 | -179*
O=C(Cc1ccc(Cl)cc1)Nc1ccc(Br)cc1 | -67*
Cc1nc(N)sc1C(=O)N/N=C/c1c[nH]c2ccccc12 | -79*
O=C(COc1ncnc2ccccc12)c1ccc2c(c1)OCCO2 | -88*
Cc1ncoc1C(=O)Nc1cccc(Cl)c1 | -92*
O=C(c1ccco1)N1CCC(c2ccccc2)C1 (stereo unspecified) | -109*
Cc1ccc(-n2ncc3ccccc3c2=O)cc1Cl | -143*
O=C1CCC(O)CCN1CCSc1ccccc1 (stereo unspecified) | -93*
Cn1ncc(Cl)c1C(=O)Nc1nc2ccc(Cl)cc2s1 | -198*
CC(=O)c1ccc(NC(=S)NNC(=O)c2ccncc2)cc1 | -70*
C/C(=N\Nc1ccc(F)cc1F)c1cccs1 | -88*
O=C(/C(C=Nc1ccc(F)cc1)=C(/O)c1ccco1)C(F)(F)F | -113*
CNS(=O)(=O)c1ccc(NC(=O)c2cc(-c3ccncc3)nc3ccc(Cl)cc23)cc1 | -98*
COc1cc(/C=C/c2ccc3cccc(O)c3n2)ccc1O | -67*
CC1CCC(NC(=O)CNC(=O)c2cccs2)CC1 (stereo unspecified) | -88*
CC(=O)Nc1ccc(/C(C)=N\NC(=O)c2ccc(-c3ccccc3)cc2)cc1 | 96
O=C(Cc1ccc([N+](=O)[O-])cc1)N/N=C/c1ccc([N+](=O)[O-])o1 | 89
SMILES | aSyn UTR act
CN1CCc2c(sc(/N=C/c3c[nH]c4ccccc34)c2C#N)C1 | -68*
CSc1ncc(CN2CCCC(C(=O)c3ccc(C(C)(C)C)cc3)C2)cn1 (stereo unspecified) | -88*
COc1ccc(C(=O)NN/C(=N/S(=O)(=O)c2ccc(C)cc2)c2ccccc2)cc1 | -81*
C/C(=N\N1C(=O)c2ccccc2NC1c1ccco1)c1ccccc1O (stereo unspecified) | 59
O=C(Nc1ccc(-c2cn3c(n2)SCC3)cc1)c1ccco1 | -170*
CCc1cc2c(=O)c(-c3nc4ccccc4n3C)c(COCC(=O)O)oc2cc1O | -81*
COc1cc(/C=N/NC(=O)c2ccncc2)ccc1OCC(=O)Nc1ccc(C)c(C)c1 | -76*
COc1ccc(Nc2nc(N)c([N+](=O)[O-])c(NC3CCCCC3)n2)cc1 | 62
CSc1nnc(NC(=O)CCc2ccccc2)s1 | -65*
O=[N+]([O-])c1ccccc1/C=N/Nc1nccnc1Cl | -184*
O=C(CCl)N(c1ccccc1)C1CCS(=O)(=O)C1 (stereo unspecified) | -109*
CCCn1c(CNc2ccc(Br)cc2)nc2ccccc21 | -119*
CN(C)CCCN(C(=O)c1ccco1)c1nc2cc3c(cc2s1)OCO3 | -185*
N/C(=N\OC(=O)c1ccc([N+](=O)[O-])cc1)c1ccc(Br)cc1 | -81*
Cn1c(CCNC(=O)c2cccs2)nnc1SCC(=O)Nc1nc(-c2ccccc2)cs1 | -73*
O=C(N/N=C/c1cccc(Cl)c1)c1c(O)c2c([nH]c1=O)CCCC2 | -100*
COc1ccc(-c2cc(CS(=O)(=O)c3ccccc3)on2)cc1 | -158*
O=C(Nc1ccc(Br)cc1)N1CCc2ccccc2C1 | -161*
COc1cccc(-n2cc3c(=O)n(C)c(=O)n(C)c3c2)c1 | -86*
CCSc1nnc(NC(=O)Nc2cccc(C)c2)s1 | -143*
Cc1ccccc1OCC(=O)N/N=C/c1ccc([N+](=O)[O-])o1 | -68*
O=C1c2ccccc2C(=O)C1c1ccc2ccccc2n1 | 94
Cc1ccc2nc(NC(=S)NC(=O)c3cccs3)sc2c1 | -104*
CCOc1ccc(C(=O)Nc2nc(C)c(C(=O)OC)s2)cc1 | -97*
Cn1cc(SCC(=O)Nc2nccs2)c2ccccc21 | -165*
SMILES | aSyn UTR act
Cc1ccc(N2CSC3=C(C#N)C(c4cccs4)CC(=O)N3C2)cc1 (stereo unspecified) | -131*
COc1ccsc1C(=O)Nc1ccc(F)cc1F | -69*
Clc1cccc(CSc2ncn(-c3ccccc3)n2)c1 | -67*
Cc1cccc2sc(NC(=O)c3ccc(OCC4CCCO4)cc3)nc12 (stereo unspecified) | -144*
Cc1cccc(Nc2nc(-c3ccc(O)c(O)c3)cs2)n1 | -224*
Cc1cc(OCc2nc(-c3cccnc3)no2)c(C)cc1Br | -68*
C=CCn1c(O)c(N=NC(=S)Nc2cccc(C)c2)c2ccccc21 | 94
CCC(SC1=Nc2ccccc2C2=NC(CC(C)C)C(=O)N12)C(=O)Nc1ccc2c(c1)OCO2 (stereo unspecified) | -64*
COC(=O)c1ccc(NC(=O)C(=O)c2c[nH]c3ccccc23)cc1 | -93*
Oc1c(Cl)cc(Cl)cc1C=Nc1ccc2c(c1)OCCO2 | -63*
COc1ccc(-c2cc3ccc(OCC(N)=O)cc3oc2=O)cc1OC | -65*
CN(Cc1ccccc1)c1ncnc2c1cnn2-c1ccccc1 | -169*
Cc1ccc(OCC(=O)O/N=C(\N)c2ccncc2)cc1C | -129*
CCOC(=O)C(C)Oc1cccc2c(=O)n(CC(=O)NCc3ccc4c(c3)OCO4)ccc12 (stereo unspecified) | 65
COc1ccc(OC)c(/C=N/N(C)c2ccccc2)c1 | -187*
COc1cccc(C(=O)Nc2ccc(C(F)(F)F)n(C)c2=O)c1 | -71*
